Measurements from PubChem BioAssay AID720650 (Broad Institute, 2013).
A number with no mark means an inactive call. Activity calls are given as the source filed them. How the calls were made is not given here.

Assay: C difficile toxins, biochemical counterscreen, UDPG substrate absence, confirmatory dose response (AID 720650)
Conditions: series mostly up to 19.5 µM; activity change, negative = inhibition: at the top concentration

Row | SMILES | AC50 | activity change, negative = inhibition [%]
1 | COc1cc(/C=C(/NC(=O)c2ccccc2)C(=O)Nc2ccc(O)cc2)c([N+](=O)[O-])cc1OC | 13.9 µM (active) | 
2 | CCNC(=O)C[C@H]1CC[C@@H]2[C@@H](COc3ccc(NC(=O)c4ccc5c(c4)OCO5)cc3C(=O)N2C)O1 | > 39 µM | 
3 | CC1CCC/C(=C\c2ccc(O)cc2)C1=O (stereo unspecified) | 7.48 µM (active) | 
4 | Oc1ccc(/C=N/Nc2ncnc3nc[nH]c23)cc1 |  | 18
5 | Cn1cnnc1SCC(=O)NC1CCCCC1 |  | -1.35
6 | O=C(O)c1cccnc1SCc1ccccc1Cl |  | -15
7 | CCC(=O)Nc1ccc2c(c1)OC[C@@H](C)N(C(=O)NC(C)C)C[C@@H](C)[C@@H](OC)CN(C)C2=O |  | 0.233
8 | Cc1c(-n2c(O)c(C3=c4ccccc4=NC3=O)sc2=S)c(=O)n(-c2ccccc2)n1C |  | 6.56
9 | O=C(N/C(=C\c1ccc(O)cc1)C(=O)N1CCCCC1)c1ccccc1 |  | -3.64
10 | S=C(NCCc1ccccc1)Nc1ncccn1 |  | -8.54
11 | COc1ccc(/C=N/N=C2/NC(=O)C(CC(=O)NC(N)=O)S2)cc1 (stereo unspecified) |  | -11.2
12 | CC(OC(=O)c1cccnc1Cl)C(=O)NC1CCCCC1 (stereo unspecified) |  | 9.9
13 | CCCCn1c(CN2CCN(C(=O)c3ccco3)CC2)nc2c1c(=O)n(C)c(=O)n2C |  | -3.65
14 | CC(Sc1nccn1C)C(=O)c1c(N)n(C)c(=O)n(C)c1=O (stereo unspecified) |  | 13
15 | COc1cc2[nH]c(=S)n(Cc3cccs3)c(=O)c2cc1OC |  | -10.4
16 | COc1ccc(C(=O)/C=C/c2ccc(O)cc2)c2c1CC(O)C(C)(C)O2 (stereo unspecified) |  | -8.07
17 | O=S(=O)(c1ccccc1)N1CCN=C1SCc1ccccc1 | > 39 µM | 
18 | CCc1ccc(Nc2n[n+](-c3ccccc3)c(-c3ccc(OC)c(Br)c3)s2)cc1 |  | -14.3
19 | FC(F)(F)c1cc(Cl)c2nc(-c3ccccc3)c(Cc3ccsc3)n2c1 |  | -3.45
20 | Cc1ccc(C(=O)Nc2ccc(N3CCCCC3)cc2)cc1 |  | -8.38
21 | O=C(CSc1nnc(-c2ccncc2)o1)N1CCCCCC1 |  | -6.56
